Screening results (PubChem)
Mcl1-Noxa inh: Mcl-1/Noxa binding inhibitors, primary screen, biochemical, TR-FRET, 1536-well. inhibition, % at 21.7 µM. hit rate 1.5% among 220,000. TR-FRET Mcl-1/Noxa peptide binding, 2 h;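 active = compounds that cut the protein-peptide binding signal by more than 50% relative to plate controls in a single-dose test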;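 note: His-tagged Mcl-1 with rhodamine Noxa BH3 peptide and terbium anti-His antibody; 0% = Mcl-1 plus Noxa peptide wells and 100% = peptide-only wells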
14-3-3 Bad inh: inhibitors of 14-3-3 zeta/Bad binding, primary screen, biochemical, TR-FRET, bovine 14-3-3 zeta | TR-FRET 14-3-3zeta/Dy647-pBad peptide displacement, 1 h | inhibition, % at 21.7 µM | hit rate 0.71% among 220,000;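 active = inhibition above about 70%, limit read from the data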;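 note: 0% = full 14-3-3 plus peptide FRET controls and 100% = background without 14-3-3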
Mcl1 Bid PPI: Mcl-1/Bid binding inhibitors, primary screen, biochemical, TR-FRET, 1536-well | Induced myeloid leukemia cell differentiation protein Mcl-1 (Homo sapiens), Q07820 | TR-FRET Mcl-1/Bid-Dy647 peptide binding | inhibition, % at 21.7 µM | hit rate 0.97% among 220,000 | AID 1021, 2008;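 active = compounds that cut the binding signal by more than half at the single screening dose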;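 note: His-tagged Mcl-1 with europium anti-His antibody binding Bid BH3 peptide; 0% = Mcl-1 plus peptide wells and 100% = peptide-only wells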
Mcl-1 Bim block: inhibitors of Bim peptide binding to Mcl-1, primary screen, biochemical, bead-based flow cytometry, multiplex. Induced myeloid leukemia cell differentiation protein Mcl-1 (Homo sapiens), Q07820. Bim peptide-Mcl-1 binding. inhibition, % at 10 µM. hit rate 0.1% among 190,000; in the data active = inhibition above about 40%;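 note: 0% = no compound tracer wells and 100% = peptide blocker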
eIF4E-4G inh: eIF4E–eIF4G protein interaction inhibitors, primary screen, biochemical, uHTS, TR-FRET, eIF4GI fragment | Eukaryotic translation initiation factor 4E (Mus musculus) + Eukaryotic translation … | inhibition, % at 21.7 µM | TR-FRET eIF4E-eIF4GI(517-606) binding, 2 h | hit rate 0.37% among 220,000 | AID 782, 2007;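 note: 0% = full FRET control wells and 100% = background wells lacking eIF4GI fragment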
p47phox inh: p47phox/p22phox peptide binding inhibitors, primary screen, biochemical, uHTS, NADPH oxidase regulatory subunit | Neutrophil cytosol factor 1 (Homo sapiens), P14598 | fluorescence polarization, 2 h | inhibition, % at 24.7 µM | hit rate 0.53% among 220,000;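 note: 0% = p47phox with labelled peptide and 100% = labelled peptide alone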
* hit, by the source's call; x = no result shown; [ ] = dose if it differs, or a comment. An excerpt weighted towards active compounds, which were near 3.3% of everything screened.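 Rule for the calls, unless noted: active = inhibition above about 30% (limit read from the data); inactive = the rest.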

SMILES	Mcl1-Noxa inh	14-3-3 Bad inh	Mcl1 Bid PPI	Mcl-1 Bim block	eIF4E-4G inh	p47phox inh
Cc1cc(C)n2nnnc2n1	-1	2	-17	x	-3	-10
O=C(NCc1ccc2c(c1)OCO2)c1ccc2c(c1)OCCO2	3	3	-13	-1	69*	-3
Cc1ccc(NC(=O)O/N=C/c2c(C)nn(C(C)(C)C)c2C)cc1Cl	9	-2	-1	x	6	132*
O=C(CSc1nc2ccc([N+](=O)[O-])cc2[nH]1)c1ccc2ccccc2c1	62*	-11	29	0	-3	-13
CC(C)=CCCC1(C)C=Cc2c(c(C)cc3c2[nH]c2cc(O)ccc23)O1 (centres undefined)	14	-6	-97	x	-19	-6
CN(C)C(=O)/C(C#N)=C\c1cc(Br)c(Sc2ccc(Cl)cc2)o1	9	-2	100*	-3	0	4
COC(=O)c1c(NC(=O)c2ccccc2N(C)S(=O)(=O)c2ccccc2)sc2c1CCCC2	-4	-11	-17	-6	-2	-6
c1coc(-c2nnc3sc(Cc4cccs4)nn23)c1	39	-14	-25	-2	14	-16
COC(CN1C(=O)C(=O)/C(=C(/O)c2ccccc2)C1c1ccccn1)OC (centres undefined)	9	10	8	-3	5	7
Cc1cc(NC(=O)COC(=O)c2ccco2)no1	13	-4	-10	0	2	5
N#CCSc1ccc(-c2nc3ccccc3[nH]2)cn1	-14	29	-2	-2	0	1
O=C(COc1ccccc1C(=O)N/N=C\c1ccc(O)c(O)c1)N/N=C/c1ccc(O)c(O)c1	100*	-6	-40	12	3	-78
Fc1ccc(CN2C3=NCCN3c3ccccc32)cc1	12	-2	-9	x	1	-12
CCc1[nH]c(=S)c(C#N)c2c1CCCC2	59*	-1	-10	-12	9	-2
CCC(=O)Nc1cc(-c2cc3ccccc3oc2=O)ccc1OC	-10	-10	-30	0	-6	-7
C/C(CC(=O)Nc1ccc(Cl)cc1Cl)=N\NC(=O)c1cnccn1	-6	-7	-31	x	-2	-8
COc1ccc(/C=c2\s/c(=C\C(=O)C(C)(C)C)[nH]c2=O)cc1O	58*	3	-58	x	2	-18
CC1CN(CC(=O)Nc2ccc([N+](=O)[O-])cc2Br)CC(C)O1 (centres undefined)	5	-4	-23	-4	3	-4
OCC(CO)(CO)NC(=S)Nc1cc(Cl)cc(Cl)c1	0	-1	-37	x	97*	3
COc1ccc(C(=O)NNC(=O)c2ccncc2)cc1	61*	-6	-11	-4	-2	-33
C=CCSc1nc2c(cc1C#N)CCC2	27	90*[fluorescence artefact?]	18	0	-5	-8
CC(=O)c1ccc(N2CCN(C(=O)CCCn3c(=S)[nH]c4cc5c(cc4c3=O)OCO5)CC2)cc1	35	-9	55*	0	-28	-15
O=[N+]([O-])c1ccccc1/C=N/Nc1nnc(-c2ccccc2)c(-c2ccccc2)n1	12	-20	-3	3	-4	0
CCCCNC(=O)c1c(N)n(/N=C/c2ccccn2)c2nc3ccccc3nc12	32	81*	32	-3	-65	10
Cc1ccc(S(=O)(=O)Nc2ccc(O)c(Sc3ncn[nH]3)c2)cc1	23	-11	-29	-1	1	-10
CC(=O)c1cc(CN2CCN(Cc3ccccc3)C(CCO)C2)cs1 (centres undefined)	5	-4	-36	0	1	0
COc1ccccc1NC(=O)Cn1nc(-c2ccc(Cl)cc2)c2ccccc2c1=O	4	6	-4	0	-12	3
CCCCCc1cc(=O)oc2c(C(CCN3CCCCC3)c3ccc4c(c3)OCO4)c(OC)cc(OC)c12 (centres undefined)	7	6	-33	x	1	-5
